# Tests used:
# Cell adhesion molecule 3 = Cell adhesion molecule 3 (UniProt Q99N28); experiment: cross-link between two proteins; cross-linking mass spectrometry
# [1] = molecular target: Cell cycle control protein 50A (UniProt Q8VEK0); experiment: as above
# Clathrin heavy chain 1 = Clathrin heavy chain 1 (UniProt Q68FD5); experiment: as above
# Clathrin light chain B = Clathrin light chain B (UniProt Q6IRU5); experiment: as above
# Cofilin-1 = Cofilin-1 (UniProt P23528); experiment: as above
# [2] = molecular target: Complement C1q subcomponent subunit C (UniProt Q02105); experiment: as above
# Cytochrome c = Cytochrome c (UniProt P99999); experiment: as above
# [3] = molecular target: Cytochrome c oxidase assembly factor 3 homolog, mitochondrial (UniProt Q9Y2R0); experiment: as above
# [4] = molecular target: Cytoplasmic FMR1-interacting protein 2 (UniProt Q5SQX6); experiment: as above
# [5] = molecular target: Cytoplasmic dynein 1 heavy chain 1 (UniProt Q9JHU4); experiment: as above
# [6] = molecular target: Delta-1-pyrroline-5-carboxylate synthase (UniProt P54886); experiment: as above
# Prohibitin-2 = Prohibitin-2 (UniProt Q99623); experiment: as above
# [7] = molecular target: Scaffold attachment factor B1 (UniProt Q15424); experiment: as above
# [8] = molecular target: Trifunctional enzyme subunit alpha, mitochondrial (UniProt P40939); experiment: as above
# [9] = molecular target: Dihydrolipoyl dehydrogenase, mitochondrial (UniProt P09622); experiment: as above
# [10] = molecular target: Malate dehydrogenase, mitochondrial (UniProt P40926); experiment: as above
# [11] = molecular target: Disintegrin and metalloproteinase domain-containing protein 22 (UniProt Q9R1V6); experiment: as above
# [12] = molecular target: Disintegrin and metalloproteinase domain-containing protein 23 (UniProt Q9R1V7); experiment: as above
# [13] = molecular target: DnaJ homolog subfamily A member 1 (UniProt P63037); experiment: as above
# [14] = molecular target: Vesicle-associated membrane protein 1 (UniProt Q62442); experiment: as above
# [15] = molecular target: DnaJ homolog subfamily C member 5 (UniProt Q9H3Z4); experiment: as above
# [16] = molecular target: Dolichyl-diphosphooligosaccharide--protein glycosyltransferase subunit 1 (UniProt P04843); experiment: as above
# [17] = molecular target: Vesicle-associated membrane protein-associated protein A (UniProt Q9P0L0); experiment: as above
# Dynactin subunit 2 = Dynactin subunit 2 (UniProt Q99KJ8); experiment: as above
# Dynactin subunit 3 = Dynactin subunit 3 (UniProt Q9Z0Y1); experiment: as above
# Dynamin-3 = Dynamin-3 (UniProt Q8BZ98); experiment: as above
# [18] = molecular target: Dynein light chain 2, cytoplasmic (UniProt Q9D0M5); experiment: as above
# Protein piccolo = Protein piccolo (UniProt Q9QYX7); experiment: as above
# [19] = molecular target: EH domain-containing protein 1 (UniProt Q9WVK4); experiment: as above
# [20] = molecular target: ER membrane protein complex subunit 2 (UniProt Q9CRD2); experiment: as above
# ERO1-like protein alpha = ERO1-like protein alpha (UniProt Q96HE7); experiment: as above
# [21] = molecular target: Elongation factor 1-alpha 2 (UniProt P62631); experiment: as above
# [22] = molecular target: Epidermal growth factor receptor substrate 15-like 1 (UniProt Q9UBC2); experiment: as above
# Erlin-1 = Erlin-1 (UniProt Q91X78); experiment: as above
# [23] = molecular target: Eukaryotic translation initiation factor 2 subunit 3, X-linked (UniProt Q9Z0N1); experiment: as above
# [24] = molecular target: Eukaryotic translation initiation factor 3 subunit B (UniProt Q8JZQ9); experiment: as above
# Flotillin-1 = Flotillin-1 (UniProt O75955); experiment: as above
# Flotillin-2 = Flotillin-2 (UniProt Q60634); experiment: as above
# [25] = molecular target: Fragile X messenger ribonucleoprotein 1 (UniProt Q06787); experiment: as above
# [26] = molecular target: 10 kDa heat shock protein, mitochondrial (UniProt P61604); experiment: cross-linking mass spectrometry
# [27] = molecular target: Heat shock cognate 71 kDa protein (UniProt P11142); experiment: cross-linking mass spectrometry
# [28] = molecular target: Heat shock 70 kDa protein 1B (UniProt P0DMV9); experiment: cross-link between two proteins; cross-linking mass spectrometry
# Syntaxin-8 = Syntaxin-8 (UniProt Q9UNK0); experiment: cross-linking mass spectrometry
# [29] = molecular target: Gamma-soluble NSF attachment protein (UniProt Q99747); experiment: cross-link between two proteins; cross-linking mass spectrometry
# [30] = molecular target: Fructose-bisphosphate aldolase A (UniProt P05064); experiment: as above
# [31] = molecular target: Gamma-aminobutyric acid receptor subunit beta-1 (UniProt P50571); experiment: as above
# Glutamate dehydrogenase 1, mitochondrial, P00367, sequence (P00367 whole entry): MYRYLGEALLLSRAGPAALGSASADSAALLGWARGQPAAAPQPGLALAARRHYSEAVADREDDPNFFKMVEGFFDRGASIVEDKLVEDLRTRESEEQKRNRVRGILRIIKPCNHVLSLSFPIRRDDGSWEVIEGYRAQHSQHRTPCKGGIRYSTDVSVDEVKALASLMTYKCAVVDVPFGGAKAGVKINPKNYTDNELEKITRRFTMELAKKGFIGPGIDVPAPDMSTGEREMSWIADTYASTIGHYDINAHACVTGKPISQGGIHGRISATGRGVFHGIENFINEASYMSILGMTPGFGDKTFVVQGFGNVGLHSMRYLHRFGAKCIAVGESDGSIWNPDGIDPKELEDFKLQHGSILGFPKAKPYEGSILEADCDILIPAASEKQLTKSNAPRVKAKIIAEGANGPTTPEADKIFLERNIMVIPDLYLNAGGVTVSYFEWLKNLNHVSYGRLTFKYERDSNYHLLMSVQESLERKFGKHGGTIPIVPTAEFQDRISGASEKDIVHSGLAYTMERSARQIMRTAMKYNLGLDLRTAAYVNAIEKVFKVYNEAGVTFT
# Disintegrin and metalloproteinase domain-containing protein 22, sequence (Q9R1V6 whole entry, the tested form may be a part): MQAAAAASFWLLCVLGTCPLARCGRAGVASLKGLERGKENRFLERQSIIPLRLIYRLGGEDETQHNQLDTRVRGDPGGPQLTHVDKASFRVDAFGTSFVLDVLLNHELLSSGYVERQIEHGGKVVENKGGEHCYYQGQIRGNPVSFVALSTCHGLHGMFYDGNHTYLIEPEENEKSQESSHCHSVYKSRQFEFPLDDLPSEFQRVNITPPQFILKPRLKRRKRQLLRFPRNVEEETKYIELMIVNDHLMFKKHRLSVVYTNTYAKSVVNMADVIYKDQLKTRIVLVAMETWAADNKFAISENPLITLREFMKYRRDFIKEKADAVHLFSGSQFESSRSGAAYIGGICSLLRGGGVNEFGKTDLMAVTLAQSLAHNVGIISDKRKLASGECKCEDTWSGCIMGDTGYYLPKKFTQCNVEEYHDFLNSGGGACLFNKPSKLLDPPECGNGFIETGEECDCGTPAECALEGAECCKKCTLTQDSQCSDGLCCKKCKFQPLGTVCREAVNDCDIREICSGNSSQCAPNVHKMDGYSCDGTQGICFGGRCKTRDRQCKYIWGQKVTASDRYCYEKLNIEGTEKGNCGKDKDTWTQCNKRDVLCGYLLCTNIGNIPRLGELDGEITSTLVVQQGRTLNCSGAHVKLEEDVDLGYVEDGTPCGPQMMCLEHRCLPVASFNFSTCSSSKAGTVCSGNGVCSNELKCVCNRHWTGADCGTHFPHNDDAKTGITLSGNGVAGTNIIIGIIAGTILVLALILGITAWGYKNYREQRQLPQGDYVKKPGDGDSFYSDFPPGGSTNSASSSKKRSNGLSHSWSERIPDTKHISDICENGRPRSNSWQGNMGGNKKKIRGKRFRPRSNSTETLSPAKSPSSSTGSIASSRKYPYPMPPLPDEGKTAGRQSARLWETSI
# Dynactin subunit 2, sequence (Q99KJ8 whole entry): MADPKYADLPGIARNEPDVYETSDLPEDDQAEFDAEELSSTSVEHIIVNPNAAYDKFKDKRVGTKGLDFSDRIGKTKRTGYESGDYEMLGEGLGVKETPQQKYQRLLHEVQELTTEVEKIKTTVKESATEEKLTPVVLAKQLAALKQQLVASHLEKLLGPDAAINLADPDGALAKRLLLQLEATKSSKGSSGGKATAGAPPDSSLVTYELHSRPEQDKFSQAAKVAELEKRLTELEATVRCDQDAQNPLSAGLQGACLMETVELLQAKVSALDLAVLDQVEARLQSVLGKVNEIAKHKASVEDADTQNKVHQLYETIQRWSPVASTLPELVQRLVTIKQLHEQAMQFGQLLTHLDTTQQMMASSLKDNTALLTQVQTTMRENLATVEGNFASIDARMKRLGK
# Prohibitin-2, sequence (Q99623 whole entry): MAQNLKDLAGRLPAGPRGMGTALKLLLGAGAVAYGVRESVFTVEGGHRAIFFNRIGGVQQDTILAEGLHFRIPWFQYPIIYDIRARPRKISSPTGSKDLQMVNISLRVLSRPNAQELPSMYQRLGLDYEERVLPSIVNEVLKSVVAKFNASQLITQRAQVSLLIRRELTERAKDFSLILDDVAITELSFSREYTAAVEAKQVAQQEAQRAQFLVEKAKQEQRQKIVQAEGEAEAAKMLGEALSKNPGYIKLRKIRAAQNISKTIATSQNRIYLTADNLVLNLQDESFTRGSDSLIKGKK
# Syntaxin-8, sequence (Q9UNK0 whole entry): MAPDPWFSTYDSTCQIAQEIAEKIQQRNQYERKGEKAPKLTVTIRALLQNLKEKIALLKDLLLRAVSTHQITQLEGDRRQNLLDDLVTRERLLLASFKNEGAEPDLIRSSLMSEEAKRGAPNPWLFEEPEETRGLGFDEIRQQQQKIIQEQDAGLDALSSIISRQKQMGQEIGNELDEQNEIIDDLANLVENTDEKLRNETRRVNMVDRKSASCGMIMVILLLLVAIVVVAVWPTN
# Cytoplasmic FMR1-interacting protein 2, sequence (Q5SQX6 whole entry): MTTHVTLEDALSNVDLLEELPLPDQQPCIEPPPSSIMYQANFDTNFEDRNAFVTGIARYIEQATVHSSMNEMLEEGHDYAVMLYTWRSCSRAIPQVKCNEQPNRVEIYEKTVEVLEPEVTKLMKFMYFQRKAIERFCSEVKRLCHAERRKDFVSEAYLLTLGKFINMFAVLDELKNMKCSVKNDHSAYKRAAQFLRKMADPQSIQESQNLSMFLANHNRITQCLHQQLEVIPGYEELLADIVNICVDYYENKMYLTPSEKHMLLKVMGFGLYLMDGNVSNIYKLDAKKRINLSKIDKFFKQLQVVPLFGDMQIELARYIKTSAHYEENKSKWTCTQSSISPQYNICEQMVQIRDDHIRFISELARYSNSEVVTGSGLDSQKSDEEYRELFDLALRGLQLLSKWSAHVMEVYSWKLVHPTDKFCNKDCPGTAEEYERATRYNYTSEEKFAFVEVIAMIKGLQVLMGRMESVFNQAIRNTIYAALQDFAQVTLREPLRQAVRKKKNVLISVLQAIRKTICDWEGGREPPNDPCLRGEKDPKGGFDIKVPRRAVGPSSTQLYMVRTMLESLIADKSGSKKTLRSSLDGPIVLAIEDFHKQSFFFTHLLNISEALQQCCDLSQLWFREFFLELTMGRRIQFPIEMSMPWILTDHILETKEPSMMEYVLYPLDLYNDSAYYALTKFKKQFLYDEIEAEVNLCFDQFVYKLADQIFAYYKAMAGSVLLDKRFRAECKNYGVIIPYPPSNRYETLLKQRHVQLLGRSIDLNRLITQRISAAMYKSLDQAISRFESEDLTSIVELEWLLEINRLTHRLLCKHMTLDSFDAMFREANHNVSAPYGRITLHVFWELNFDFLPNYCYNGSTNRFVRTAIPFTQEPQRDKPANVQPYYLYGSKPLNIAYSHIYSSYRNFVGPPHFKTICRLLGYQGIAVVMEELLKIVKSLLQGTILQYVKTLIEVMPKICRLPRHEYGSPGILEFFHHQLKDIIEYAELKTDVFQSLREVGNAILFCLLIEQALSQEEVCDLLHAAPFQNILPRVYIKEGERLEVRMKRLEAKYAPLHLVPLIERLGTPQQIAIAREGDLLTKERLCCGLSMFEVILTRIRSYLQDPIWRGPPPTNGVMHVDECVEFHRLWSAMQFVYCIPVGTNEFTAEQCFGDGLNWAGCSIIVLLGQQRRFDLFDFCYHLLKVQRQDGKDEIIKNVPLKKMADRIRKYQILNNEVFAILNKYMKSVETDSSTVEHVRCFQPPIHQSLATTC
# Heat shock cognate 71 kDa protein, sequence (P11142 whole entry): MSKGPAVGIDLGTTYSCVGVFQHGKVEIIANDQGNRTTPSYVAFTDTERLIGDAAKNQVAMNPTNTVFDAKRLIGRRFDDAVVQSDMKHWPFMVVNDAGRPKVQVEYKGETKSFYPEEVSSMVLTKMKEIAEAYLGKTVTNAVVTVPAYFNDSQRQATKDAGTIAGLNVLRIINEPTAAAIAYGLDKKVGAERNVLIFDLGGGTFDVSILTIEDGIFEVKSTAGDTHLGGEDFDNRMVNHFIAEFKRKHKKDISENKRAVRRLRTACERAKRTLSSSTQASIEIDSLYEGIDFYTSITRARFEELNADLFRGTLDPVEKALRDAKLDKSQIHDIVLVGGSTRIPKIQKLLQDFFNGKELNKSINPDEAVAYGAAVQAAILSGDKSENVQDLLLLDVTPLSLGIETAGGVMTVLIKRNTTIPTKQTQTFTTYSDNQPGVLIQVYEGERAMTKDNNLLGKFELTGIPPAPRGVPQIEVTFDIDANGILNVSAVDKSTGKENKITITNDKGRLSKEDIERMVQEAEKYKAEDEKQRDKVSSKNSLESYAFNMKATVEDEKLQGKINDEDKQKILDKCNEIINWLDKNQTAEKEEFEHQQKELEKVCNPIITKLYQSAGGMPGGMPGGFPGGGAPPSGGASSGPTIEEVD
# Clathrin light chain B, sequence (Q6IRU5 whole entry): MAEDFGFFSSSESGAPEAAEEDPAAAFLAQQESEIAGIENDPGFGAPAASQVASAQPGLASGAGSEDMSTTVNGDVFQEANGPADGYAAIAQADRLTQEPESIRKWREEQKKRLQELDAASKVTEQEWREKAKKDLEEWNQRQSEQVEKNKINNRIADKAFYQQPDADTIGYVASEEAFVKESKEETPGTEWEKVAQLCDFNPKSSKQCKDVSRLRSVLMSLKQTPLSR
# Vesicle-associated membrane protein 1, sequence (Q62442 whole entry): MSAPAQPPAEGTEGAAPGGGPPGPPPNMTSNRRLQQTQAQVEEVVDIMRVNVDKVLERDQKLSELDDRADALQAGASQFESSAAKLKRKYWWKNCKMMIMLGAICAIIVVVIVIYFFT
# Gamma-soluble NSF attachment protein, sequence (Q99747 whole entry): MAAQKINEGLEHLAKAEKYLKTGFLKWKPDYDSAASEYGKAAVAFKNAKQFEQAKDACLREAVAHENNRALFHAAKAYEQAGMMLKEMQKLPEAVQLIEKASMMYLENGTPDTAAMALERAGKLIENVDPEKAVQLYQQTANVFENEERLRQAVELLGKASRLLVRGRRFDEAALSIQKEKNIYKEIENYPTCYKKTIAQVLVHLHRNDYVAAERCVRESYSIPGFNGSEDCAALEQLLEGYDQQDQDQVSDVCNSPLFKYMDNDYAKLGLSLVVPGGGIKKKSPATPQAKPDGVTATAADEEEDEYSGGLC
substance,measurement,setting,value
"Cell adhesion molecule 2, Q8BLQ9",listed as a hit,Cell adhesion molecule 3,yes
"Phospholipid-transporting ATPase IA, P70704",listed as a hit,[1],yes
"Clathrin light chain A, O08585",listed as a hit,Clathrin heavy chain 1,yes
"Clathrin heavy chain 1, Q68FD5",listed as a hit,Clathrin light chain B,yes
"WD repeat-containing protein 1, O75083",listed as a hit,Cofilin-1,yes
"Complement C1q subcomponent subunit A, P98086",listed as a hit,[2],yes
"Holocytochrome c-type synthase, P53701",listed as a hit,Cytochrome c,yes
"COX assembly mitochondrial protein homolog, Q7Z7K0",listed as a hit,[3],yes
"Nck-associated protein 1, P28660",listed as a hit,[4],yes
"Cytoplasmic dynein 1 light intermediate chain 1, Q8R1Q8",listed as a hit,[5],yes
"Cytoplasmic dynein 1 light intermediate chain 2, Q6PDL0",listed as a hit,[5],yes
"60 kDa heat shock protein, mitochondrial, P10809",listed as a hit,[6],yes
same,listed as a hit,Prohibitin-2,yes
same,listed as a hit,[7],yes
same,listed as a hit,[8],yes
"Glutamate dehydrogenase 1, mitochondrial, P00367",listed as a hit,[9],yes
same,listed as a hit,[10],yes
"Leucine-rich glioma-inactivated protein 1, Q9JIA1",listed as a hit,[11],yes
same,listed as a hit,[12],yes
"Contactin-2, Q61330",listed as a hit,[11],yes
"DnaJ homolog subfamily C member 5, P60904",listed as a hit,[13],yes
same,listed as a hit,[14],yes
"DnaJ homolog subfamily A member 1, P31689",listed as a hit,[15],yes
"Membrane-associated progesterone receptor component 2, O15173",listed as a hit,[16],yes
same,listed as a hit,[17],yes
"Dynactin subunit 1, O08788",listed as a hit,Dynactin subunit 2,yes
"Beta-centractin, Q8R5C5",listed as a hit,Dynactin subunit 2,yes
"Dynactin subunit 2, Q99KJ8",listed as a hit,Dynactin subunit 3,yes
"Dynamin-1, P39053",listed as a hit,Dynamin-3,yes
"Protein bassoon, O88737",listed as a hit,[18],yes
same,listed as a hit,Protein piccolo,yes
"EH domain-containing protein 3, Q9QXY6",listed as a hit,[19],yes
"ER membrane protein complex subunit 8, O70378",listed as a hit,[20],yes
"Thioredoxin domain-containing protein 5, Q8NBS9",listed as a hit,ERO1-like protein alpha,yes
"Elongation factor 1-alpha 1, P10126",listed as a hit,[21],yes
"Intersectin-2, Q9NZM3",listed as a hit,[22],yes
"Erlin-2, Q8BFZ9",listed as a hit,Erlin-1,yes
"Eukaryotic translation initiation factor 2 subunit 1, Q6ZWX6",listed as a hit,[23],yes
"Eukaryotic translation initiation factor 3 subunit A, P23116",listed as a hit,[24],yes
"Syntaxin-7, O15400",listed as a hit,Flotillin-1,yes
"Flotillin-1, O08917",listed as a hit,Flotillin-2,yes
"RNA-binding protein FXR1, P51114",listed as a hit,[25],yes
"Peptidyl-prolyl cis-trans isomerase F, mitochondrial, P30405",listed as a hit,[26],yes
"BAG family molecular chaperone regulator 2, O95816",listed as a hit,[27],yes
same,listed as a hit,[28],yes
"Alpha-soluble NSF attachment protein, P54920",listed as a hit,Syntaxin-8,yes
same,listed as a hit,[29],yes
"Fructose-bisphosphate aldolase C, P05063",listed as a hit,[30],yes
"Gamma-aminobutyric acid receptor subunit gamma-2, P22723",listed as a hit,[31],yes

# From publication PMC11024108
